Assay results from PubChem BioAssay AID2401 (Southern Research Specialized Biocontainment Screening …, 2010).
In all, about 2,200 compounds went through this assay and about 530 (24%) were called active.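 How the source made its calls: active means inhibition above a set limit at one or more concentrations of the dose series; inactive means inhibition under that limit at every dose.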 Only a sample is shown. Entries with a potency or affinity are not part of this list.

Test: nmpC-GFP reporter counter-screen in S. Typhimurium, dose response, counter-screen for PhoP regulon inhibitor project, Salmonella Typhimurium, GFP fluorescence (AID 2401);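 further: S. typhimurium with Mg-insensitive nmpC-GFP reporter grown at 10 µM Mg2+; drop in reporter fluorescence reflects general culture growth inhibition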
Settings: 4 h; series mostly up to 150 µM

Row | Structure (SMILES) | outcome
1 | C=CCN=C(NC#N)SCc1ccccc1Cl | inactive
2 | Cc1ccc(NC(=O)C2CC(=O)NC(N3CCCCC3)=N2)cc1Cl (configuration not stated) | inactive
3 | COC(=O)N1CCN(c2ccc(Cl)c(Cl)c2)CC1 | inactive
4 | O=C(COc1ncnc2sccc12)N1CCN(S(=O)(=O)c2ccc(Cl)cc2)CC1 | inactive
5 | CC1CCN(C(c2cc3cc4c(cc3[nH]c2=O)OCO4)c2nnnn2CC2CCCO2)CC1 (configuration not stated) | inactive
6 | CCOC(=O)C[n+]1c(C)sc2ccc(OC)cc21 | inactive
7 | COc1ccc(C)cc1Nc1nc(-c2c(C)[nH]c3ccccc23)cs1 | inactive
8 | CCOC(=O)c1c(N)ssc1=S | inactive
9 | O=c1[nH]c(NCc2ccco2)nnc1Cc1ccccc1Cl | inactive
10 | N/C(=N\OC(=O)c1ccc(F)cc1)c1nonc1N | inactive
11 | O=C(c1ccccc1)N1CCN(c2ccc([N+](=O)[O-])c(NCc3ccco3)c2)CC1 | inactive
12 | O=C(NC(=Nc1ccccc1)N1CCOCC1)Nc1ccccc1 | inactive
13 | COc1ccc(C(=O)On2c(-c3ccc(Br)cc3)nc3ccccc3c2=O)cc1 | inactive
14 | Cc1cc(-c2csc(N)n2)c(C)n1-c1ccccc1 | inactive
15 | N#CC1=C(N)N=C(SCc2cccc3ccccc23)C(C(N)=O)C12CCCCC2 (configuration not stated) | inactive
16 | CCCCC1CCC(C(=O)Nc2ccccc2)CC1 (configuration not stated) | inactive
17 | Cc1ccc(CCNC(=O)C2CCCN(S(=O)(=O)c3c(C)noc3C)C2)cc1 (configuration not stated) | inactive
18 | c1ccc2c(c1)ncn2CCCCOc1ccc2c(c1)CCC2 | inactive
19 | O=C(c1ccc(CSc2nc3ccncc3[nH]2)cc1)N1CCN(c2cccc(Cl)c2)CC1 | inactive
20 | CC(=O)N1N=C(c2ccco2)CC1c1ccc(Br)cc1 (configuration not stated) | inactive
21 | OCCCNc1nc(-c2ccc(Cl)cc2)nnc1-c1ccc(Br)cc1 | inactive
22 | CC(C)[C@@H]1CC[C@@H](C)C[C@H]1OC(=O)C[n+]1cc(-c2ccc(Cl)cc2)n2c1CCCCC2 | inactive
23 | COc1ccc(-n2c(CNc3ccc(C)cc3)nnc2SCc2ccccc2)cc1 | inactive
24 | Cn1cc(-c2nnnn2-c2cccc(C(F)(F)F)c2)c(C(F)(F)F)n1 | inactive

Row | Structure (SMILES) | outcome
25 | CCn1c(CNC(=O)c2cccc(C)c2)nc2ccccc21 | inactive
26 | COc1ccccc1-c1c(C#N)c(N)nc2c1CCc1ccccc1-2 | inactive
27 | O=c1cc(Cc2ccccc2)[nH]c(=S)[nH]1 | inactive
28 | CCOC(=O)Cc1ccc(NS(=O)(=O)c2ccc(SC)cc2)cc1 | inactive
29 | NC1=NC(=Nc2cccc(Cl)c2)c2ccccc21 | inactive
30 | C#CCOc1ccc(/C=C2\SC(=S)N(Cc3cccnc3)C2=O)cc1 | inactive
31 | COCCNC(=O)c1ccc(C(=O)NCCOC)s1 | inactive
32 | CC(Nc1ccc(Br)cn1)c1cc(Cl)ccc1O (configuration not stated) | inactive
33 | COc1cc([N+](=O)[O-])cc(/C=N/NC(=O)c2cccnc2)c1O | inactive
34 | COc1ccc(/C=N/NC(=O)c2ccc3c(c2)OCCO3)cc1[N+](=O)[O-] | inactive
35 | O=C(Nc1cc(C(F)(F)F)ccc1N1CCOCC1)c1ccc(Br)o1 | inactive
36 | Cc1nc(N2CCN(Cc3ccc4c(c3)OCO4)CC2)nc2c1C(=O)CC(c1ccco1)C2 (configuration not stated) | inactive
37 | CC1CCN(S(=O)(=O)c2cccc(C(=O)N(C)C3CCS(=O)(=O)C3)c2)CC1 (configuration not stated) | inactive
38 | CN1c2ccccc2C(O)=C(C(=O)Nc2ccccc2)S1(=O)=O | inactive
39 | O=C(N/N=C/c1ccc(F)cc1)c1cc(-c2ccco2)nc2ccccc12 | inactive
40 | COC(=O)C1=C(C)N(C)C(=O)/C1=C\c1ccco1 | inactive
41 | O=C(COc1ccccc1)NC(=S)Nc1ccc2c3c(cccc13)CC2 | inactive
42 | Cc1ccc(C(=O)CSc2ncnc3sc4c(c23)CCCC4)cc1 | inactive
43 | COc1ccc(N2CCN(C(=O)CN(c3cccc(Br)c3)S(C)(=O)=O)CC2)cc1 | inactive
44 | O=C(/C=C/c1ccco1)Oc1cc(Br)cc(/C=N/NC(=O)c2ccccc2O)c1 | inactive
45 | CCN1CCN(C(=O)c2ccc3c(=O)n(Cc4ccccc4OC)c(=S)[nH]c3c2)CC1 | inactive
46 | Cc1cc(C)nc(Nc2ccc(N3CCCC3)cc2)n1 | inactive
47 | O=C(NCCc1ccccc1)c1ccc2nc(-c3ccco3)c(-c3ccco3)nc2c1 | inactive
48 | Clc1ccc(OCCn2ccnc2)c(Br)c1 | inactive

Row | Structure (SMILES) | outcome
49 | O=C(NC1CCN(C(=O)N2c3ccccc3Sc3ccccc32)CC1)c1ccco1 | inactive
50 | CCn1c2ccccc2c2cc(C3N=C(N)Nc4nc5ccccc5n43)ccc21 (configuration not stated) | inactive
51 | O=C(CN1CCN(c2ccccn2)CC1)Nc1ccc(Oc2ccccc2)cc1 | inactive
52 | COc1ccc(OC)c(C2=Nn3c(nnc3-c3cc(OC)c(OC)c(OC)c3)SC2)c1 | inactive
53 | O=C1CCCc2nc(N3CCN(Cc4ccccc4)CC3)ncc21 | inactive
54 | COc1ccc(Nc2sc(C(=O)Nc3cccc(Cl)c3)c(N)c2C(=O)Nc2ccccc2OC)cc1 | inactive
55 | O=S(=O)(c1ccc(F)c2ccccc12)N1CCCCC1 | inactive
56 | Cn1ccnc1SCC(=O)Nc1sccc1C#N | inactive
57 | Cn1cc(C(CC(=O)O)C(=O)O)c2ccccc21 (configuration not stated) | inactive
58 | c1ccc2c(N3CCCCCC3)nc(-c3ccncc3)nc2c1 | inactive
59 | CCOC(=O)c1cnc2ccc(OCC)cc2c1N1CCN(c2ccccc2)CC1 | inactive
60 | Cc1ccc(NC(=O)CCCSc2nc3ccccc3[nH]2)cc1 | inactive
61 | CCN(CCO)Cc1csc2ccccc12 | inactive
62 | CC(C)CCNC(=O)C12CN(Cc3ccccc3)CC1C(c1cccc([N+](=O)[O-])c1)=NO2 (configuration not stated) | inactive
63 | CCCn1c(NCc2c[nH]c3ccccc23)nc2ccccc21 | inactive
64 | COc1ccc(-c2cc(C(=O)Nc3ccc(S(=O)(=O)Nc4ncccn4)cc3)c3ccccc3n2)cc1 | inactive
65 | Nc1nc(C2CCCCC2)cs1 | inactive
66 | Clc1ccc(-n2ncc3c(NCc4cccs4)ncnc32)cc1 | inactive
67 | CC(C)Cc1nc2ccc(N)cc2[nH]1 | inactive
68 | COc1cccc(-c2nnc3sc(-c4ccc(C)cc4)nn23)c1 | inactive
69 | Cc1nc2c(C(=O)NCCC(C)C)c[nH]n2c(=O)c1Cc1ccccc1F | inactive
70 | CC(C)(C)NC(=O)CSc1nnc(-c2ccncc2)o1 | inactive
71 | CCCCCCC(=O)N(O)C1CC(=O)N(c2ccc(C)cc2)C1=O (configuration not stated) | inactive
72 | O=C(c1ccco1)[C@@H]1[C@@H]2C(=O)N(c3ccc(F)cc3)C(=O)[C@@H]2[C@H]2C=Cc3ccccc3N21 | inactive
